From paper PMC7819943, “Rice protein-binding microarrays: a tool to detect cis-acting elements near promoter regions in rice”
Whole data set: some 68,000 sequences, median “fluorescence intensity (a.u.)” near 9,100, cut for the highest 2% near 16,000. For the sample, the highest values were picked, then their nearest neighbours and some sequences at random.

The sequences below were run against OsWRKY34 (Oryza sativa, UniProt Q0JBA9 1-250) (assay: protein-binding microarray (RPBM); PBS, 2% BSA, 51.3 ng/ul salmon testes DNA, 50 uM zinc acetate, 200 nM TF, 25 C, 1 h; high values mean tight binding). Details: protein: recombinant; tags: N-terminal polyhistidine and DsRed monomer fusion (pET32a); label: CyDye5-dUTP incorporated in the synthesized complementary strand; 3' TTTTT single-stranded linker to array surface; dsDNA, one strand shown.
Chain of OsWRKY34 (Q0JBA9 entry or part of it): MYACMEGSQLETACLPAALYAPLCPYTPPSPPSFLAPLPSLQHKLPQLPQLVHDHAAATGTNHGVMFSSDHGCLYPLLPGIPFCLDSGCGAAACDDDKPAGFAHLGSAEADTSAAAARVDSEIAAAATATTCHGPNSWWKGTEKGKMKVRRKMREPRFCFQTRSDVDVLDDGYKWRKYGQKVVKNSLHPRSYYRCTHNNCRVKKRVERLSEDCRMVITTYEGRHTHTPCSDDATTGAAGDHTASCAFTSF
Outline: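 Binding signal here means per-feature fluorescence intensity in arbitrary units. The values were read on an Axon 4000B scanner after a custom Agilent array, double-stranded by primer extension with Cy5-dUTP, was incubated with 200 nM protein at 25 °C for 1 h in PBS with 2% BSA, salmon testes DNA and 50 µM zinc acetate, then washed. The proteins were transcription factors with an N-terminal polyhistidine tag and DsRed, expressed in E. coli BL21-CodonPlus and purified on Ni–NTA.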

Sequence | binding signal
TTATAAGATGTTTTGACTTTGGTCAAAGTCAAACTATTTCCGGAGTCACCTAGTGCAG | 16600 fluorescence intensity (a.u.)
AATGTATGACGCAGTTGACTTTGTGACAAACGTTTGACCTCGGAGTCACCTAGTGCAG | 12300 fluorescence intensity (a.u.)
TCCTCTGTTTTACACTTGCATTCCTATCAGAATCCTATATCGGAGTCACCTAGTGCAG | 9540 fluorescence intensity (a.u.)
AGATTTGGTTTTTTAGGCCGGTTTTTCGTTTTGTCGCCCTCGGAGTCACCTAGTGCAG | 8750 fluorescence intensity (a.u.)
TCTGCTTTTATTCATCGGTTTCATTAATTGTTTCTGTTACCGGAGTCACCTAGTGCAG | 17200 fluorescence intensity (a.u.)
CATGTCCAACGTTTGACCATTTGCCTTATTTAAAATTTTTCGGAGTCACCTAGTGCAG | 9250 fluorescence intensity (a.u.)
GGGGATCGGAGGGTGGGGATACGCATGGTGGATGGTAGTGCGGAGTCACCTAGTGCAG | 12600 fluorescence intensity (a.u.)
TCATTGCACCTCTCATTTAACAAGGGATATAATAGTTCTTCGGAGTCACCTAGTGCAG | 8360 fluorescence intensity (a.u.)
TGGCGAGGAGGTGGTGGTGGTTGTGGTGGGTGCGGCCATGCGGAGTCACCTAGTGCAG | 12100 fluorescence intensity (a.u.)
AGCACATAGCTAGTTAGCCACATATTATTTGATCACTAAACGGAGTCACCTAGTGCAG | 8980 fluorescence intensity (a.u.)
CGCTTTCCTCTGTTTCTCCGCCGCGCTCGTTCGTCGTCTCCGGAGTCACCTAGTGCAG | 21400 fluorescence intensity (a.u.)
CGGGGCGTGAGGGGTTATGAGTATATTTGTATTTTTTTTTCGGAGTCACCTAGTGCAG | 18400 fluorescence intensity (a.u.)
CAACAACATCATCATCGCTCACATCCGCATCTCCACACAACGGAGTCACCTAGTGCAG | 13500 fluorescence intensity (a.u.)
CGACAGTTTCCTTTTTCGCGACCACTTCCGATCTCCTAAACGGAGTCACCTAGTGCAG | 17000 fluorescence intensity (a.u.)
AGGAAAACACTTAGATGGGCCGGATTACTTATCGAAATTTCGGAGTCACCTAGTGCAG | 8360 fluorescence intensity (a.u.)
GGTCCGGCGGAAGTAGGGGCGGAAGTGCGGGCGGGAGATGCGGAGTCACCTAGTGCAG | 9700 fluorescence intensity (a.u.)
ACTTCAGATGTTTCTTGTTCCTACACTTCGCTGCTTCAGTCGGAGTCACCTAGTGCAG | 11800 fluorescence intensity (a.u.)
TTGCATTTTTGACTGTTTGCGTTGACTCCCTCACTTCTTCCGGAGTCACCTAGTGCAG | 16400 fluorescence intensity (a.u.)
TAAGATGTTTTGACTTTGGTCAAAGTCAAACTACTTTGAGCGGAGTCACCTAGTGCAG | 13200 fluorescence intensity (a.u.)
GGGCTTGTTGGGGTTGCTGTGGTAGCCGGGAGGGAGGGGACGGAGTCACCTAGTGCAG | 28500 fluorescence intensity (a.u.)
TGTCTACATACGCTCAATCCATTATTCCCCTATTACATCACGGAGTCACCTAGTGCAG | 9500 fluorescence intensity (a.u.)
CTGTATCCCCATTCGCTGTCAAAATTCAATTCACTGTCTTCGGAGTCACCTAGTGCAG | 9640 fluorescence intensity (a.u.)
ACAATTAACACACGTAAACACTATCTGCTATTGTAAAAAACGGAGTCACCTAGTGCAG | 8460 fluorescence intensity (a.u.)
TCTCTGTCTCACTCTTCCTCTCTCTCACACGCACGGCGAGCGGAGTCACCTAGTGCAG | 8380 fluorescence intensity (a.u.)
CCGCCGCTACTCTCCATCATTTCAGTTTTCTCTCGAGTCACGGAGTCACCTAGTGCAG | 10200 fluorescence intensity (a.u.)
CGGAGAAGTCCGGGCAGGCAAGGGGATGGGGATGGGGATGCGGAGTCACCTAGTGCAG | 12400 fluorescence intensity (a.u.)
CCTTCGACCCGTCCCCTCACAAACGGCCGTTTCCCTCCCGCGGAGTCACCTAGTGCAG | 9230 fluorescence intensity (a.u.)

Sequence | binding signal
TTTTTTTTCTTTCTGTTCTGTTTCTGTTGAGAAACAAAGACGGAGTCACCTAGTGCAG | 8450 fluorescence intensity (a.u.)
AGGAGATGCGGTAGTTTTTTTGGTACTGCGTGCGGTGGGGCGGAGTCACCTAGTGCAG | 8400 fluorescence intensity (a.u.)
TTATAACATGTCATTAATAAAGGGCATTATGCAACTAATACGGAGTCACCTAGTGCAG | 64200 fluorescence intensity (a.u.)
AAATGTTTGACACCGTTGATTTTTTAGCGCATGTTTGACCCGGAGTCACCTAGTGCAG | 8840 fluorescence intensity (a.u.)
CTAGCTGAAGACTTGTGCATGCAGTTTACACCTTTTATCTCGGAGTCACCTAGTGCAG | 9280 fluorescence intensity (a.u.)
GCACCAAGGCCAATACTTGTCCGGATCACCAAGGACACCTCGGAGTCACCTAGTGCAG | 8020 fluorescence intensity (a.u.)
TTAGTTGTTACCTTTGTCTCCTTCGTTGATCCATTGAAAGCGGAGTCACCTAGTGCAG | 10500 fluorescence intensity (a.u.)
CACTTTTTCATGGATTTTTACTTATTTAATGATTTTTTATCGGAGTCACCTAGTGCAG | 8240 fluorescence intensity (a.u.)
GGGCGGAGGCGGGGATCGCGGCGGGAGGGGTGGATCCATGCGGAGTCACCTAGTGCAG | 17400 fluorescence intensity (a.u.)
TGCGGGGCGCAAGGCGCGCGGTAGGGGAGGGGTTAGCGCTCGGAGTCACCTAGTGCAG | 8190 fluorescence intensity (a.u.)
GTTGGTGGTGGTGGTGGAGGAGGCGGTGGTGGGATCGATGCGGAGTCACCTAGTGCAG | 23900 fluorescence intensity (a.u.)
CAGGACTGCGTGCTCCTTCTCGTTGTTCCTTACTCACCTTCGGAGTCACCTAGTGCAG | 9560 fluorescence intensity (a.u.)
AGGGCGCCGTCGTTCGTCATGCTGCTTCCGCCGCATCCTGCGGAGTCACCTAGTGCAG | 9240 fluorescence intensity (a.u.)
AGGGACAGGGTTGGTGAAGTGGCTTCCATGCGGCGGCCACCGGAGTCACCTAGTGCAG | 8150 fluorescence intensity (a.u.)
TCAAACACGTACTAAAAAGTCAACGGTGTCAAACATTTTGCGGAGTCACCTAGTGCAG | 15600 fluorescence intensity (a.u.)
ACCCTCCGTTTCTAAATATTTAACACCGTTGACTTTTTAGCGGAGTCACCTAGTGCAG | 23700 fluorescence intensity (a.u.)
ATCTTATTAATTAATTCTTTGTGTTTCATATTATTCTAATCGGAGTCACCTAGTGCAG | 10300 fluorescence intensity (a.u.)
ATGCGGCGGTGGCGGGAGGGAGGGACAGGGTTGGTGAAGTCGGAGTCACCTAGTGCAG | 17400 fluorescence intensity (a.u.)
AGCAAATTCCTTTATGTTTTTTCTTATGTCTTCTCCAGCTCGGAGTCACCTAGTGCAG | 9040 fluorescence intensity (a.u.)
CCACGCCGCACCCACCCACTGCCCGTTCCGTTCCGGCGACCGGAGTCACCTAGTGCAG | 10900 fluorescence intensity (a.u.)
GGGATTTTGTGTTTTTGGTTTTTCTGGAGGGTGCAGAAGGCGGAGTCACCTAGTGCAG | 14700 fluorescence intensity (a.u.)
ACCGAATCCGAATCCCGCGTTTCTTTGTTGCGCGCGCGACCGGAGTCACCTAGTGCAG | 10100 fluorescence intensity (a.u.)
TAGGGAGGGTTGTGGGGAGGGGAGCTGTGGCCGCAATGTCCGGAGTCACCTAGTGCAG | 19400 fluorescence intensity (a.u.)
ACTCGTTGACCAAAGGGAGTGGAGTTTGAAAGGGTGGGAGCGGAGTCACCTAGTGCAG | 14600 fluorescence intensity (a.u.)
TTCTTCCCAGCCAGTGTTCCTAGTATCCATTCTCTCTCAACGGAGTCACCTAGTGCAG | 9850 fluorescence intensity (a.u.)
CCAACCACTCCATCATCATTCGCAATCCAATCTCGCTCTTCGGAGTCACCTAGTGCAG | 9230 fluorescence intensity (a.u.)
ACATACACTACACACCCTGTTCTTGCAGTACGCCAATTAACGGAGTCACCTAGTGCAG | 9780 fluorescence intensity (a.u.)
